Experimental data reported in PubChem BioAssay (NCI).
Several values for one entry are separate records, joined by “and”; a condition that tells them apart may be missing. Identical values can stand only once. About 83,000 compounds went through this panel and 20% of them were active in at least one assay; those are over-represented in the sample as a whole.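 Single-concentration screen, 48 h exposure, 96-well plates. Endpoint: percent growth. Below 10 = active.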 Unmarked numbers belong to inactive results. Activity calls are given as the source filed them.

What follows are compounds tested on KM12 colon (assay: NCI-60 one-dose screen, 48 h (100 = growth as untreated, 0 = no growth, -100 = all killed)). Conditions: 10 µM unless noted.
Procedure: Growth inhibition of the KM12 human tumor cell line is measured as a screen for anti-cancer activity. Cells are grown in 96 well plates and exposed to the test compound for 48 hours. Compounds are tested at a single concentration, which is 10^-5 M for most compounds. The reported endpoint is percent growth (GI% or GIPRCNT), where numbers from 0 - 100% represent growth inhibition, and numbers from -100% - 0 represent cell death. For example, a value of 40 represents 60% growth inhibition. A value of 0 means no net growth occurred over the course of the experiment. A value of -40 indicates 40% of cells at the beginning of the experiment died by the end of the experiment. A value of -100 means all cells are dead at the end of the experiment.
NCI-60 Human Tumor Cell Lines Screen was performed using the standard one-dose NCI protocol, which is described in more detail at https://dtp.cancer.gov/discovery_development/nci-60/default.htm.
Compounds with GIPRCNT values below 10 were considered active. Activity score was based on GIPRCNT using the following formula: […]
Score is 0 for GIPRCNT values of 100 or above, 50 for GIPRCNT values of 0, and 100 for GIPRCNT values of -100.

**Q.** With `Cc1[nH]c(C(=O)Nc2ccccc2OCc2cccc(C(=O)NCCN)c2)cc1Cl` as the compound, how does the growth read?
**A.** Its growth is 86.4%.

**Q.** `O=C(CSc1nnc(-c2cccs2)n1-c1ccccc1)Nc1ccccc1` was tested. Which growth did it give?
**A.** The growth was 84.8%.

**Q.** With `CCN1CCN(c2ccc(NC(=O)Nc3ccc4c(ccn4-c4ccnc(C(=O)NC)c4)c3)cc2C(F)(F)F)CC1` as the compound, how does the growth read?
**A.** The growth was 36.4%.

**Q.** How did the growth turn out when `CCN(CC)CCOc1ccc(C(=C(c2ccccc2)C2CCCC2)c2ccc(OCCN(CC)CC)cc2)cc1` was run?
**A.** The growth was -7.22% (active).

**Q.** `N#Cc1c(-c2ccc(F)cc2)cc(-c2c[nH]c3ccccc23)nc1-c1c[nH]c2ccccc12` was tested. Which growth did it give?
**A.** Its growth is 101%.

**Q.** `N#Cc1cnc2ccc(-c3cnc4n[nH]nc4c3)cc2c1N1CCc2cc(F)c(Cl)cc21` was tested. Which growth did it give?
**A.** The growth was 17.4%.

**Q.** Which growth does the source give for `C#C[C@]1(O)CC[C@H]2[C@@H]3CC=C4c5sc(Nc6cc(Cl)ccc6OC)nc5CC[C@]4(C)[C@H]3CC[C@@]21C` here?
**A.** Its growth is 31.9%.

**Q.** `CCOC(=O)c1ccccc1NC1=C(Cl)C(=O)c2nc(C)ccc2C1=O` was tested. Which growth did it give?
**A.** The growth was 105%.

**Q.** `NNc1nnc2nc(Nc3ccccc3)nc(Nc3ccc(S(N)(=O)=O)cc3)n12` was tested. Which growth did it give?
**A.** The growth was 103%.

**Q.** Which growth does the source give for `O=C(Nc1cccc(Cl)c1)Nc1nc2cc([N+](=O)[O-])ccc2o1` here?
**A.** The growth was 26.5%.

**Q.** For `C#CCN(C)CCCOc1ccc(NCc2ccc(/C=C/C(=O)NO)cc2)cc1Cl`, which growth is on record?
**A.** The growth was 5.72% (active).

**Q.** How did the growth turn out when `N/C(=N\C(N)=N\c1nc2ccccc2s1)c1ccc(Cl)cc1` was run?
**A.** The growth was 68.4%.

**Q.** How did the growth turn out when `COc1ccc2c(c1)c(-c1nnc(N)nc1-c1c[nH]c3ccc(F)cc13)cn2C` was run?
**A.** Its growth is 22.9%.

**Q.** For `Cc1ccc2c(n1)C(=O)C(Cl)=C(Nc1cccc(C(=O)OC(C)(C)C)c1)C2=O`, which growth is on record?
**A.** The growth was 99.2%.

**Q.** For `C#CCN(C)CCCOc1ccc(NC(=O)CCCCCCC(=O)NO)cc1Cl`, which growth is on record?
**A.** Its growth is 24.8%.

**Q.** `OCC(Nc1ncnc2ccc(-c3cnc4cnccn34)cc12)c1ccccc1` (stereo not given) was tested. Which growth did it give?
**A.** Its growth is 80.9%.

**Q.** How did the growth turn out when `NC(=O)n1c(=O)n(-c2cccc(C(F)(F)F)c2)c(=O)c2cc(-c3ccc(F)cc3F)ccc21` was run?
**A.** The growth was 5.24% (active).

**Q.** With `CCOC(=O)c1cnc2c(-c3ccc(Cl)c(Cl)c3)cnn2c1` as the compound, how does the growth read?
**A.** The growth was 57.5%.

**Q.** How did the growth turn out when `Nn1c(=O)n(-c2cccc(C(F)(F)F)c2)c(=O)c2cc(-c3ccc(F)cc3F)ccc21` was run?
**A.** The growth was 8.93% (active).

**Q.** `CN1CCN(c2ccc(Nc3nc(NCCCNS(=O)(=O)c4ccc(Cl)cc4)c4sccc4n3)cc2)CC1` was tested. Which growth did it give?
**A.** The growth was 23.3%.

**Q.** How did the growth turn out when `O=c1nc(Nc2ccc([N+](=O)[O-])cc2O)sc2ccccc12` was run?
**A.** The growth was 23.9%.

**Q.** `N#Cc1c(-c2cccs2)cc(-c2cnccn2)nc1SCC(=O)N/N=C/c1ccccc1` was tested. Which growth did it give?
**A.** The growth was 33.2%.

**Q.** `COc1cc(-c2nc(-c3ccccc3)[nH]c2-c2ccnc(NCCCNS(=O)(=O)c3ccc(C(F)(F)F)cc3)n2)ccc1Cl` was tested. Which growth did it give?
**A.** Its growth is 25% and 32.5%.

**Q.** Which growth does the source give for `N#C/C(=N\Nc1ccc(F)cc1)C(=O)Nc1cc(-c2ccccc2)nn1-c1ccccc1` here?
**A.** The growth was 9.32% (active).

**Q.** For `CCc1nnc(NC(=O)c2cc(-c3ccc(Cl)cc3Cl)oc2C)s1`, which growth is on record?
**A.** Its growth is 72.7%.

**Q.** For `O=C(/C=C/c1cc(Cl)ccc1Cl)Nc1ncc(Cc2ccc(Cl)cc2)s1`, which growth is on record?
**A.** Its growth is 13.1%.

**Q.** With `Cc1ccc(/C(N)=N/C(N)=N/c2nc3ccccc3s2)cc1` as the compound, how does the growth read?
**A.** Its growth is 64.1%.

**Q.** For `O=C(CCCCCCNC(=O)C(O)(O)C(F)(F)F)Nc1ncc(-c2ccc(Br)cc2)s1`, which growth is on record?
**A.** Its growth is -67% (active).

**Q.** How did the growth turn out when `O=C1Nc2ccccc2/C1=N\c1nnc(-c2ccccc2)o1` was run?
**A.** Its growth is 96.7%.

**Q.** Which growth does the source give for `CCCNNC(=O)c1ccc(-c2ccc(NC(=O)CCCCCCC(=O)N[C@H](C(=O)N3C[C@H](O)C[C@H]3C(=O)N[C@@H](C)c3ccc(-c4scnc4C)cc3)C(C)(C)C)cc2)cc1` here?
**A.** The growth was 26.7%.

**Q.** Which growth does the source give for `CCCCN1C(=O)/C(=c2\sc3n(c2=O)C2C(NN=3)N(CC)C(=O)N2CC)c2cc(C)ccc21` (stereo not given) here?
**A.** Its growth is 94.1%.

**Q.** For `O=C(CSc1nc2ccccc2c(=O)n1CCc1ccccc1)Nc1ccc(S(=O)(=O)Nc2ccc(Cl)nn2)cc1`, which growth is on record?
**A.** Its growth is 98.8%.

**Q.** How did the growth turn out when `CCOC(=O)C1=C(C)NC(C)=C(C(=O)OCc2ccccc2)C1c1cccc(C#N)c1` (stereo not given) was run?
**A.** The growth was 25.5%.

**Q.** Which growth does the source give for `C/C(=C(/C)C1CC1CCNC1CCC(NC(=O)OC(C)(C)C)CC1)c1ccccc1` (stereo not given) here?
**A.** The growth was 73.7%.

**Q.** `NC1C2CCC1CN(c1cnc(C(=O)Nc3cc(F)cc4cccnc34)cn1)C2` (stereo not given) was tested. Which growth did it give?
**A.** The growth was 77.1%.

**Q.** `COc1cccc(N2CCN(C3=C(Cl)C(=O)c4ncccc4C3=O)CC2)c1` was tested. Which growth did it give?
**A.** Its growth is 94.5%.

**Q.** With `O=C1[C@@H]2Cc3c([nH]c4ccccc34)[C@H](c3ccc(Br)cc3)N2C(=O)CN1C1CCN(Cc2c(Cl)cccc2Cl)CC1` as the compound, how does the growth read?
**A.** Its growth is 99.1%.

**Q.** How did the growth turn out when `CC(C)(C)Nc1nc2c(OCCc3ccccc3)cccn2c1-c1ccc([N+](=O)[O-])cc1` was run?
**A.** The growth was 36.8%.

**Q.** With `COc1ccc(C(C)=C(c2ccc(OCCN(C)C)cc2)c2ccc(OCCN(C)C)cc2)cc1` as the compound, how does the growth read?
**A.** The growth was -8.05% (active).

**Q.** With `O=C(N/N=C/c1cc2ccccc2nc1Cl)c1cc(-c2nc3ccccc3[nH]2)nc2ccccc12` as the compound, how does the growth read?
**A.** The growth was 97.2%.
